The record followed here is PubChem BioAssay.

Assay [1] deals with 6-phosphogluconate dehydrogenase, decarboxylating (Homo sapiens) (UniProt P52209). As to the kind of experiment: inhibition of human phosphogluconate dehydrogenase – biochemical, recombinant enzyme, NADPH absorbance, primary screen (AID 1159550). Particulars: recombinant 6PGD, NADPH absorbance 341 nm; at 10 µM; stronger effect = higher value.
A short description of assay [2]: P. berghei load reduction in hepatocytes – cell-based, HepG2, luciferase luminescence, HepG2 viability, primary screen (AID 624349; in the data active = parasite load remaining mostly below about 12%, no sharp cut-off; inactive = mostly above about 10%;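 also: 100% = mean of DMSO negative control wells on the same plate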). Particulars: P. berghei liver stage in HepG2, luciferase luminescence, concentration not given here; parasite load remaining: stronger effect = lower value; viability: measured here: HepG2 viability without parasites.
Assay [3] can be described thus: Wnt pathway potentiators raising nuclear beta-catenin – imaging, WNT3A-conditioned medium, mouse C2C12, NPC library, primary screen (AID 1117326; in the data active = nuclear beta-catenin stimulation mostly above about 4.2%, no sharp cut-off; inactive = mostly below about 10%). The following applies: stronger effect = higher value.
A short description of assay [4]: stimulators of insulin release from INS-1E, primary screen, cell-based, 5 mM glucose, NPC library (AID 1117329;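 active = compound raises insulin release from rat beta cells at 5 mM glucose, no numeric limit stated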). Particulars: rat INS-1E insulin secretion, at 10 µM, stronger effect = higher value.
Assay [5] is described as follows: GLP1 release stimulators, primary, NCI-H716, NPC library (AID 1117341;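 active = compound raises GLP1 secretion from the human gut endocrine cells, with no numeric limit stated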). The following applies: NCI-H716 cells, at 10 µM, stronger effect = higher value.
Assay [6] in a line: EMT-state selective cytotoxicity in co-culture – imaging, PC-3E GFP, TEM4-18 mCherry, primary screen (AID 1345086;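 active = compounds killing one labelled cell type while sparing the other, by normalised counts and ratio limits, not self-fluorescent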;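 also: cells exposed to compound for 72 h before imaging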;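 as to red/green cell ratio (normalised): normalised mesenchymal count divided by normalised epithelial count so high means epithelial killing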). Particulars: PC-3E GFP / TEM4-18 mCherry co-culture, imaging cell counts, at 1 µM.
Assay [7] in a line: viability loss with induced miR-34 in A549 – imaging, A549 dox-inducible miR-34, nuclei and caspase counts, primary screen (AID 1347080;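 active = compounds whose cell count with miR-34 switched on is under 0.7 times the count with it off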). Particulars: A549 miR-34 inducible, Hoechst nuclei count, 48 h.
Assay [8] in a line: compounds altering circadian rhythm period length – cell-based, LOPAC library, luminescence reporter (AID 2774; call rule not given here;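 also: values are relative to mean of DMSO wells on each plate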). The following applies: circadian reporter cells, at 7 µM, actives lie on both sides.
Assay [9] deals with Hepatitis C virus NS3 helicase. As to the kind of experiment: blockers of NS3h binding to ssDNA – biochemical, fluorescence polarization, LOPAC1280 library, primary screen (AID 687035; in the data active = inhibition above about 37%). Particulars: Purified HCV NS3 helicase, Cy5-dT15 ssDNA binding fluorescence polarization; stronger effect = higher value; concentration not given here. In general terms: Polarisation of emitted light reports the rotation of a fluorescent probe.

The nature of assay [10]: growth inhibition of GSK3B-pretreated HCT116 cells – cell-based, CellTiter-Glo, 0.2 to 20 µM (AID 1117336;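 active = compounds lowering colon cancer cell viability after pretreatment blocking the GSK3B kinase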). Particulars: HCT116 viability after GSK3B inhibitor, at 20 µM, stronger effect = higher value. (In general: Cellular ATP, detected with luciferase, serves as a proxy for viable cell number.)
Assay [11] in a line: HCT116 colon cancer cell growth inhibition, primary screen, CellTiter-Glo luminescence, NPC library (AID 1117342;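 active = compounds that lower survival of HCT116 colon cancer cells in the luminescence readout, no numeric limit stated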). Particulars: at 20 µM (top of the series).
Assay [12] can be described thus: reduced SW480 viability measured with CellTiter-Glo, NPC library, primary (AID 1117343;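 active = compounds that lower viability of the colon cancer cells in the luminescence readout, with no numeric limit stated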). The following applies: CellTiter-Glo luminescence; at 20 µM (top of the series).
Assay [13] can be described thus: NPC library primary testing for decreased DLD-1 cell viability via CellTiter-Glo (AID 1117346;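 active = compounds that lower survival of DLD-1 colon cancer cells in the luminescence readout, no cutoff given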). Particulars: DLD-1 viability, CellTiter-Glo luminescence; at 20 µM (top of the series).
The subject of assay [14] is Aerobactin synthetase IucA (Klebsiella pneumoniae, hypervirulent). In words: biochemical IucA inhibition screen of LOPAC library by absorbance (AID 1346212; call rule not given here;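 also: 100% = no compound wells and 0% = no enzyme wells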). The following applies: IucA enzyme assay, absorbance (OD) readout; stronger effect = lower value;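 tested at 8 µM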.
Assay [15] in a line: galactose survival enhancers in mitochondrial complex I cybrids – cell-based, galactose medium, ATP luminescence, primary screen (AID 1645843;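 active = z-score of at least 1.8 in each of two replicates, scored against plate mean and spread of sample wells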;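 also: positive z means more ATP and so rescue of galactose-driven cybrid death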). The following applies: complex I mutant cybrid cells, 72 h, stronger effect = higher value.
Assay [16] in a line: inhibition of endothelial tube formation, primary screen, imaging, VEGF stimulated, CD31 staining, tube area, NPC library (AID 1117340;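 active = compound that reduces growth-factor-driven endothelial tube area in a mixed cell culture, no cutoff stated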). Particulars: VEGF-stimulated ADSC/ECFC co-culture, at 10 µM, stronger effect = higher value.
Assay [17] can be described thus: MELAS cybrid and Rieske KO viability enhancers – cell-based, MELAS cybrids, Rieske KO mouse fibroblasts, CellTiter-Glo, primary screen (AID 1508586;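 active = mean z-score across replicates of 1.96 or higher in either the MELAS or the Rieske mutant cell line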;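 also: z relative to plate mean and SD of compound and empty wells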). The following applies: low glucose.
Setting [18] is: measured here: relative caspase fold change +Dox/-Dox.
Setting [19] is: measured here: total cells with miR-34 induction, stronger effect = lower value.
[20] abbreviates: measured here: total cells without miR-34 induction.

What is called inhibition is the relative decrease from the control value, in per cent. In general, viability refers to a read-out of living cells in per cent, often relative to untreated cells. The remaining activity is the signal under treatment as a percentage of the control signal.

The structures appear in SMILES notation. Activity calls are given as the source filed them.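 The calls were made as follows, unless noted: active = at least 20% inhibition of 6-phosphogluconate dehydrogenase activity; inactive = the rest.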

Sequence of 6-phosphogluconate dehydrogenase, decarboxylating (Homo sapiens) (P52209 whole entry, looked up): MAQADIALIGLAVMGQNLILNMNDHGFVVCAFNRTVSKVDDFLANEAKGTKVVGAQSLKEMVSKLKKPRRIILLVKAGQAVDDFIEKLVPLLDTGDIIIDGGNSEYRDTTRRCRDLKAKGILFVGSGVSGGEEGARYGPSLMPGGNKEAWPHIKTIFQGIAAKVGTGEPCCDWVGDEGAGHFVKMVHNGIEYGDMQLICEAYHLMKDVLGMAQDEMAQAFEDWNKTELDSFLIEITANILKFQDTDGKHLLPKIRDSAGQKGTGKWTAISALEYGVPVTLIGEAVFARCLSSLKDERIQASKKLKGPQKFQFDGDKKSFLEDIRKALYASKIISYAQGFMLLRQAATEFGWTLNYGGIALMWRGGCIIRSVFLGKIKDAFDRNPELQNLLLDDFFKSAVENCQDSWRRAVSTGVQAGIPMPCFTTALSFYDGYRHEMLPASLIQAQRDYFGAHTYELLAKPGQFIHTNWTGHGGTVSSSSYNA

Turning to `CNC(=O)Oc1cccc2c1OC(C)(C)O2`, in [1], the inhibition is -4.88% (inactive).
Still for that read-out and setting: the result for `Cn1c(=O)c2c(ncn2CCCl)n(C)c1=O` reads -2.23% (inactive).
Still for that read-out and setting: the result for `CO[C@H]1[C@H](O)[C@H](O[C@H]2CC[C@]3(C)C4CC[C@]5(C)[C@@H](C6=CC(=O)OC6)CC[C@]5(O)C4CC[C@@H]3C2)O[C@@H](C)[C@@H]1O` (stereo partly specified) reads 11.3% (inactive); that for `CN1C2C[C@H](OC(=O)[C@H](CO)c3ccccc3)CC1[C@@H](O)C2` (stereo partly specified), -3.17% (inactive).
Consider `CCS(=O)CCSP(=O)(OC)OC` (stereo unspecified), for which the inhibition in assay [1] was 1.58% (inactive).
`CC1=CC(=O)C2=C(C)C[C@H](O)[C@H]3[C@H](C)C(=O)O[C@@H]3C12` (stereo partly specified): the inhibition in [1] was -7.67% (inactive).
On to `COP(=S)(OC)Oc1ccc(Sc2ccc(OP(=S)(OC)OC)cc2)cc1`, for which, in assay [2], the parasite load remaining was 25% (inactive). Moreover, the viability in assay [2] was determined as 137%. Also, the nuclear beta-catenin stimulation in [3] (at 10 µM) was 5.7% (inactive); in [3] (stimulation, at 2 µM), -0.8%. The insulin secretion stimulation in assay [4] is 0.05% (inactive). For the same molecule, the GLP1 secretion stimulation in [5] was -8.7% (inactive). Besides, the inhibition in assay [1] is -4.06% (inactive). For the same molecule, the red/green cell ratio (normalised) in assay [6] (actives lie on both sides) was 0.91 (inactive). Besides, the values for the normalised cell number in assay [6] (measured here: epithelial PC-3E GFP cell survival) and in [6] (measured here: mesenchymal TEM4-18 mCherry cell survival) were 1.08 and 0.98, respectively. Moreover, the fold change in assay [7] (stronger effect = lower value) was 0.838 (inactive); in assay [7] (setting [18]) it was 1.68. The results for the cell count in assay [7] (setting [19]) and in assay [7] (setting [20]) were 9320 and 11100, respectively.
Consider `C[C@]12C=CC(=O)C=C1CC[C@@H]1[C@@H]2CC[C@]2(C)C(=O)CC[C@@H]12`, for which the inhibition in [1] was -9.35% (inactive).
Take `COc1ccc2c(c1OC)C(=O)O[C@H]2[C@@H]1c2cc3c(cc2CCN1C)OCO3`: the period change in assay [8] is -0.14 h (inactive). The inhibition is -3% (inactive) in assay [9] and -1.62% (inactive) in assay [1]. The nuclear beta-catenin stimulation in [3] (at 10 µM) was -0.8% (inactive); in assay [3] (stimulation, at 2 µM), 7.9%. Moreover, the viability decrease in assay [10] was 19.2% (inactive). Besides, the inhibition of viability in assay [11] was 19.8% (inactive). For the same molecule, the viability decrease (inhibition) in assay [12] is 3.5% (inactive); in [13], -6.5% (inactive). In assay [14], the remaining activity is 110% (inactive). In addition, the fold change in [7] (stronger effect = lower value) is 0.977 (inactive); in assay [7] (setting [18]) it was 1.1. In addition, the cell count stood at 10700 in assay [7] (setting [19]) and 10900 in assay [7] (setting [20]). In assay [15], the z-score is 0.055 (inactive).
Regarding `ClC1=C(Cl)C2(Cl)C3C(Cl)C(Cl)CC3C1(Cl)C2(Cl)Cl` (stereo unspecified), the inhibition in assay [1] was -19% (inactive).
Same read-out and setting: the result for `CN[C@H]1C[C@@H](N)[C@H](O)[C@@H](O[C@@H]2O[C@H](CO)[C@H](O)[C@@H]3OC4(O[C@H]23)O[C@H]([C@@H](N)CO)[C@H](O)[C@@H](O)[C@H]4O)[C@@H]1O` (stereo partly specified) reads 14.7% (inactive); that for `CCOP(=S)(OCC)SCCSCC`, 3.96% (inactive).
Consider `C=CCN1CC[C@]23CCCC[C@H]2[C@H]1Cc1ccc(O)cc13`, for which the nuclear beta-catenin stimulation was 3.5% (inactive) in assay [3] (at 10 µM) and 0.3% in assay [3] (stimulation, at 2 µM). In assay [4], the insulin secretion stimulation was 12.2% (inactive). The GLP1 secretion stimulation in assay [5] was 8.3% (inactive). Besides, the remaining activity in [14] is 94.8% (inactive).
For `C[C@]12CC[C@H](O)C[C@H]1CC[C@@H]1[C@@H]2[C@H](O)C[C@]2(C)[C@@H](C3=CC(=O)OC3)CC[C@]12O`, the inhibition in [1] was 11.1% (inactive).
Same read-out and setting: the result for `CCCCN(CC)c1c([N+](=O)[O-])cc(C(F)(F)F)cc1[N+](=O)[O-]` reads -9.8% (inactive); that for `CCC1(O)CC(OC2CC(N(C)C)C(O)C(C)O2)c2c(cc3c(c2O)C(=O)c2c(O)ccc(O)c2C3=O)C1C(=O)OC` (stereo unspecified), -0.278% (inactive).
With `CC(C)(C)c1ccc(O)cc1`, in assay [4], the insulin secretion stimulation was 0% (inactive). For the same molecule, in assay [10], the viability decrease is -1.5% (inactive). Further, in assay [16], the tube area decrease was -21.2% (inactive). Also, in assay [5], the GLP1 secretion stimulation was 3.8% (inactive). The inhibition of viability in [11] was 7.9% (inactive). Moreover, the viability decrease (inhibition) was 15.7% (inactive) in assay [12] and 4.65% (inactive) in assay [13].
For the molecule `c1ccc2c(c1)Sc1ccccc1N2CC1CN2CCC1CC2` (stereo unspecified), the nuclear beta-catenin stimulation was 50.9% (active) in [3] (at 10 µM) and -0.7% in [3] (stimulation, at 2 µM). For the same molecule, in assay [4], the insulin secretion stimulation was 11.5% (inactive). Also, the GLP1 secretion stimulation in assay [5] is 26.8% (active). The fold change is 0.854 (inactive) in assay [7] (stronger effect = lower value) and 0.648 in [7] (setting [18]). In addition, the figures for the cell count in assay [7] (setting [19]) and in assay [7] (setting [20]) were 6390 and 7490, respectively. Also, the z-score in assay [17] (MELAS cybrid survival, CellTiter-Glo 48 h, stronger effect = higher value) is -0.772 (inactive); in assay [17] (Rieske KO mouse fibroblast survival, CellTiter-Glo 72 h), -0.213; in [15], -2.58 (inactive).
With `COC(=O)c1ccccc1C(=O)OC`, the nuclear beta-catenin stimulation in assay [3] (at 10 µM) is -1.6% (inactive); in assay [3] (stimulation, at 2 µM) it was -0.6%. Also, the insulin secretion stimulation in assay [4] is 0.5% (inactive). For the same molecule, the GLP1 secretion stimulation in [5] is -5.4% (inactive).
In the case of `COc1cc2c(cc1OC)C(=O)c1ccc(OC)c(OC)c1OCC(=O)C2`, in assay [1], the inhibition is -4.44% (inactive).
On the same count and under the same terms, the same measure for `ClC1=C(Cl)[C@]2(Cl)[C@H]3[C@H]([C@@H]4C=C[C@H]3C4)[C@@]1(Cl)C2(Cl)Cl`: 6.64% (inactive).
